# From PubChem BioAssay
# IDE inh = human IDE inhibitors in live cells, primary screen, fluorescence polarization, HEK cells, FAbetaB substrate; AID 434962, 2010; inhibition, % at 5.59 µM; Insulin-degrading enzyme (Homo sapiens), P14735; FAbetaB cleavage; actives 0.41% (n = 320,000);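 active = percent inhibition above the average of all tested compounds plus 3 SD, set per screening campaign, cut at about 16% in these data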;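 also: IDE supplied by intact live HEK cells; FP after avidin binding of uncleaved biotin substrate so inhibition keeps polarization high; 0% = DMSO wells and 100% = 60 µM reference IDE inhibitor Ii1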
# RTF Ca sens act = cardiac RTF calcium sensitivity activators, primary screen, biochemical, IANBD-TnC fluorescence, EC20 calcium; Troponin I, cardiac muscle (Homo sapiens) + Troponin T, cardiac muscle (Homo sapiens) + …; IANBD-labeled TnC RTF fluorescence at EC20 calcium; 0% EC20 calcium, 100% full calcium; activation, % at 7.2 µM; actives 0.24% (n = 340,000);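 active = activation above the mean over all tested compounds plus 3 SD, cut at about 30% in these data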;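 also: rise in fluorescence read as greater calcium sensitivity of cardiac thin filaments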
# CRFBP-R2 agonist = agonists of CRF-BP/CRF-R2 complex, primary screen, cell-based, HEK293, calcium dye fluorescence, uHTS | CRF-binding protein / CRF receptor 2 complex (human) | calcium dye fluorescence (FLIPR); percent of saturating CRF peptide response | activation, % at 13.2 µM | actives 0.46% (n = 350,000);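 active = activation of at least 50%, plus an integration ratio under a set limit after plate pattern correction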;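 also: plate controls were neutral control wells without compound for no effect and CRF at EC100 for full effect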
# IDE cell activ = human IDE activators in live cells, primary screen, fluorescence polarization, HEK cells, FAbeta-B substrate; AID 493087, 2011; activation, % at 5.96 µM; actives 0.073% (n = 340,000); FAbeta-B cleavage; 0% vehicle, 100% cell-free pure enzyme wells; Insulin-degrading enzyme (Homo sapiens), P14735;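 active = activation above the mean of all tested compounds plus 3 SD, set per screening campaign, cut at about 17% in these data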
# RTF Ca sens inh = cardiac RTF calcium sensitivity inhibitors, primary screen, biochemical, IANBD-TnC fluorescence, EC70 calcium | IANBD-labeled cardiac RTF, Ca2+ fluorescence | inhibition, % at 7.15 µM | actives 0.12% (n = 340,000);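 active = inhibition above the mean inhibition of all tested compounds plus 3 SD, cut at about 17% in these data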;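 also: assay run at fixed EC70 calcium of 1.6 mM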
# CRFBP-R2 block = antagonists of CRF-BP/CRF-R2 complex, primary screen, cell-based, HEK293, calcium dye fluorescence, uHTS; AID 588475, 2011; actives 0.59% (n = 350,000); CRF-induced calcium fluorescence; inhibition, % at 11.8 µM;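 active = inhibition of the ligand-induced calcium signal above about 50% at the single tested concentration, limit read from the data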
# The depositor's hits bear a star; . = not tested or not shown. The list is not random: actives were taken first. Their share in the collection is about 1.5%.
SMILES,IDE inh,RTF Ca sens act,CRFBP-R2 agonist,IDE cell activ,RTF Ca sens inh,CRFBP-R2 block
Cn1c(-c2ccc(C=O)s2)nc2c3ccccc3c3ccccc3c21,3,81*,112*,-5,-14,-122
COc1ccccc1N1C(=O)C2C(C(=O)c3ccccc3)=NN(c3ccc(C)cc3)C2C1=O (stereo unspecified),9,.,91*,.,.,-65
O=C(O)CN1C(=O)/C(=C/c2ccc(SCc3ccccc3)o2)SC1=S,.,35*,39,-12,-45,-57
O=C(NCc1ccccn1)c1ccc(OC2CCN(Cc3ccccc3O)CC2)cc1,-3,-3,1,6,-3,4
Cc1ccc2c(c1)[nH]c1c(=O)n(Cc3ccco3)cnc12,-4,1,84*,5,0,-11
CCOc1ccc(C(C(=O)NC2CCCC2)N(Cc2ccccc2)C(=O)c2nsc(Cl)c2Cl)cc1 (stereo unspecified),4,3,5,3,-2,0
Cc1cccc(C(=O)NNC(=S)NC(=O)c2cccs2)c1,-2,-1,154*,-1,-12,-57
COc1ccc(/C=C2\Oc3ccccc3C2=O)cc1,6,5,-2,0,-13,-8
COc1ccc(CN2CCCCC2C)cc1C (stereo unspecified),6,5,162*,1,8,60*
Cc1ccccc1C(=O)NNC(=O)CSc1nnc(C)n1-c1ccccc1,9,-3,-1,7,9,-1
COc1cc(NC(=O)c2c(F)cccc2F)c(Cl)cc1Cl,-3,.,-4,.,.,36
CC(C)OP(=O)(CCP(=O)(OC(C)C)OC(C)C)OC(C)C,-1,8,0,11,-3,-9
Cc1ccc(N2CC(C(=O)Nc3ccccc3N3CCCC3)CC2=O)cc1 (stereo unspecified),1,-4,0,1,-14,-4
CC(C)NC(=S)NC(=O)c1ccc(Cl)cc1Cl,0,6,-1,0,5,-3
Cc1cc(C)cc(N2C(=O)CSC2c2cccs2)c1 (stereo unspecified),-3,6,51*,6,-11,-68
CCc1nnc(NC(=O)CCN2C(=O)/C(=C/c3cc(OC)c(OC)c(OC)c3)SC2=S)s1,7,-2,5,-5,-4,-11
O=[N+]([O-])c1ccc(N(c2ccccc2)c2ccccc2)cc1,6,22,54*,-3,-24,-38
CC1(C)NC(=O)N(CC(=O)OCC(=O)Nc2cccc(S(N)(=O)=O)c2)C1=O,9,2,-2,-3,-8,-5
O=C(Nc1ccc(Oc2ccccc2)cc1)C1CCN(c2c3c(nc4ncnn24)CCC3)CC1,5,-5,1,-2,2,-32
O=C1c2cccc3c([N+](=O)[O-])ccc(c23)C(=O)N1c1ccc(Cl)cn1,14,11,19,-14,-24,91*
COc1ccc(Cl)cc1Nc1nc(NCCO)nc(N2CCCCC2)n1,0,2,0,3,-12,51*
C=C1CC[C@@]23CC[C@]4(C)[C@@](OC2=O)([C@@H]3C1)[C@H]1O[C@H]1C1[C@@]2(C)CC[C@H](O)C(C)(C)C2CC[C@]14C (stereo partly specified),0,-3,-2,6,2,-7
Cc1ccc(S(C)(=O)=O)cc1C(=O)Nc1ccc(S(=O)(=O)Nc2nccs2)cc1,-1,0,0,6,-4,8
CC(C)C[C@H]1CN=C(Nc2ccccc2)N1CCc1ccc(F)cc1,0,2,110*,0,3,13
C=CCOc1c(CNc2cccc(C(=O)O)c2)cccc1OCC,-1,1,-1,3,-5,64*
C[C@@H]1CN([C@@H](C)CO)C(=O)Cc2cc(NC(=O)Nc3ccc(F)cc3)ccc2O[C@@H]1CN(C)Cc1ccc(Cl)c(Cl)c1,-4,4,1,6,0,-3
c1coc(CSSCc2ccco2)c1,-5,-10,5,-5,9,-6
